Screens as filed in PubChem BioAssay.
This is a sample that favours compounds with a hit; in the whole collection about 3.7% have one here.
TIM10 inh – TIM10 yeast growth inhibition | inhibition, % at 10 µM | S. cerevisiae TIM10 strain growth, BacTiter-Glo luminescence, 24 h | 1.4% of 330,000 active;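 active = inhibition of 40% or more at the single tested concentration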;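 also: wild-type TIM10 isogenic control strain grown at permissive 25 °C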
PfHsp90 yeast 2 – reduces growth (ATP signal) of yeast expressing P. falciparum Hsp90 | S. cerevisiae expressing PfHsp90, BacTiter-Glo ATP, 48 h; yeast lacking PDR1 and PDR3 efflux regulators | inhibition, % at 9.4 µM | 0.32% of 310,000 active;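 active = every replicate shows inhibition above about 80%, whatever the replicate mean, limit read from the data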
tim10-1 inh – inhibits growth of tim10-1 mutant yeast. S. cerevisiae tim10-1 ts strain growth, BacTiter-Glo, 24 h. inhibition, % at 20 µM. 2.2% of 330,000 active. AID 463190;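 active = inhibition of at least 40%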;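 also: mutant grown at 25 °C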
NLRP3 yeast inh – inhibitors of NALP3 inflammasome in yeast. 0.39% of 330,000 active. Yeast reconstituted NLRP3/ASC/caspase-1, beta-gal luminescence, 24 h. inhibition, % at 10 µM. AID 2825;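 active = inhibition of 50% or more; inactive = inhibition below 50%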
tim23-1 inh – growth inhibitors of tim23-1 mutant yeast; S. cerevisiae tim23-1 growth, BacTiter-Glo luminescence, 24 h; inhibition, % at 20 µM; 1.3% of 330,000 active; AID 463212;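 active = growth inhibition of the mutant yeast at or above 50%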;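 also: temperature-sensitive mutant grown at 25 °C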
tim23-1 confirm – confirmation of tim23-1 mutant yeast growth inhibitors; 83% of 4,400 active; shares compounds with tim23-1 inh; S. cerevisiae tim23-1 growth, BacTiter-Glo luminescence, 24 h; inhibition, % at 20 µM;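 active = inhibition above about 39% in either of two replicate wells at 20 µM, limit read from the data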;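 also: temperature-sensitive tim23-1 mutant grown at 25 °C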
Of the large screens only hits and unclear results are named; the others gave an inactive call (follow-up assays come after a bar, where shown).

CCc1ccc(C2CC(=O)NC(SCC(=O)OC(C)C)=C2C#N)cc1 (stereo not drawn)	tim23-1 inh 55 | tim23-1 confirm 57
O=C(NC1CC2CCC1C2)c1ccco1 (stereo not drawn)	none
CN(C)C1=NCCN1CC1CCCCCC1	none
CCC(=O)NC(c1ccc(C)cc1)c1ccc2cccnc2c1O (stereo not drawn)	PfHsp90 yeast 2 112.4, tim23-1 inh 62.4 | tim23-1 confirm 57.5
N#Cc1c(NCCCO)nc(NCc2ccccc2)c2c1CCN(Cc1ccccc1)C2	none
CC(C)(C)N(Cc1ccccc1)C(=O)CN1C(=O)c2ccccc2S1(=O)=O	none
CC(/C=N/NC(=O)c1ccncc1)=C\c1ccccc1	none
CCOC(=O)c1nnc(-c2ccccc2)nc1NC	none
CCC(C)c1ccccc1N1CC(C(=O)N2CCN(C(=O)c3ccco3)CC2)CC1=O (stereo not drawn)	none
Cc1ccc(-c2nn(-c3ccccc3)cc2C=C2C(=O)CC(C)(C)CC2=O)cc1	tim23-1 inh 66 | tim23-1 confirm 51
Brc1cccc(-c2n[nH]c(-c3ccccc3)n2)c1	tim23-1 inh 69.5 | tim23-1 confirm 48.1
Cc1ccc(NCC(=O)N/N=C\c2ccc([N+](=O)[O-])o2)cc1	tim23-1 inh 55 | tim23-1 confirm 41
COc1ccc(CCn2c(C(C)C)nc3oc4ccccc4c(=O)c3c2=O)cc1	tim23-1 inh 51 | tim23-1 confirm 41
Oc1c(Cl)cc(Cl)cc1/C=N/c1nccs1	tim23-1 inh 69 | tim23-1 confirm 54
Oc1ccc(/C=N/N(c2ccccc2)c2ccccc2)cc1O	tim23-1 inh 68 | tim23-1 confirm 45
C/C(=N\OCC(=O)N/N=C/c1ccccc1O)c1cccs1	tim23-1 inh 56 (no result: PfHsp90 yeast 2) | tim23-1 confirm 57
Oc1c(Cl)cc(CN2CCOCC2)c2cccnc12	tim23-1 inh 51 (no result: PfHsp90 yeast 2) | tim23-1 confirm inactive
CC(=O)Oc1ccc2c(=O)c(Oc3ccccc3[N+](=O)[O-])coc2c1	none
CCCCNC(=O)CC(C(=O)N1CCc2ccccc21)n1ccnc1 (stereo not drawn)	none (no result: PfHsp90 yeast 2)
COc1ccc(CCNC(=O)COc2ccc(S(=O)(=O)N3CCOCC3)cc2C)cc1	none
Cc1ccc(OCc2cc(C(=O)NC3CCCCC3)no2)cn1	tim23-1 inh 51 | tim23-1 confirm 57
O=C1SC(c2ccccc2)=C/C1=C\N1CCCCC1	tim23-1 inh 63 | tim23-1 confirm 39
Clc1cccc(Cl)c1C1Nc2cccc3cccc(c23)N1	tim23-1 inh 53 | tim23-1 confirm 75
CC[C@@H]1C(c2ccccc2)=NN(c2ccccc2)[C@H]1C(=O)N1CCOC1=O	none (no result: NLRP3 yeast inh)
Cc1ccc(-c2csc3nc[nH]c(=O)c23)c(C)c1	none
Cc1ccc(-c2nnc(Oc3cccc(C)c3)c3ccccc23)cc1	none
CCOC(=O)CS(=O)(=O)c1nc(-c2ccc(F)cc2)cc(C(F)(F)F)n1	tim23-1 inh 69 | tim23-1 confirm inactive
CCCCN(C(=O)CSc1nc2ccccc2n1CC)C1CCS(=O)(=O)C1 (stereo not drawn)	none
CC(C)(C)NC(=O)CSc1nc(-c2ccc(F)cc2)cs1	tim23-1 inh 77 | tim23-1 confirm inactive
ClC(Cl)(Cl)c1nc2ccccc2n2nncc12	tim23-1 inh 54 | tim23-1 confirm inactive
CSc1ccc(/C=C(\C#N)C(=O)NC2CCCCC2)cc1	none | tim23-1 confirm 51
CCOC(=O)[C@H]1[C@H]2COc3ccc(Br)cc3[C@@H]2N2C(=O)N(c3ccccc3)C(=O)[C@@]12C	tim23-1 inh 50 | tim23-1 confirm inactive
Cc1ccc(OCC(=O)NC(=S)Nc2ccc(S(=O)(=O)Nc3cc(C)on3)cc2)c(Br)c1	none
CCC1Cc2c(nc(N)c3c(N)nc(N4CCCCC4)c(C#N)c23)O1 (stereo not drawn)	none
COC(=O)CCNS(=O)(=O)c1ccc2ccccc2c1	none
Cc1ccc(S(=O)(=O)N/N=C/c2c[nH]c3ccccc23)cc1	none
CCN(CC)S(=O)(=O)c1cccc(NC(=O)c2cccc(S(=O)(=O)N3CCCC3)c2)c1	none
N#Cc1nc(-c2cccs2)oc1NCc1ccc(Cl)cc1	tim23-1 inh 51 | tim23-1 confirm 55
Cc1ccc(-c2nc3c(Cl)cc(Cl)cc3c(=O)n2O)cc1	tim23-1 inh 54 | tim23-1 confirm 53
Clc1cccc(-c2cc3nc4c(c(NCc5ccco5)n3n2)CCCC4)c1	tim23-1 inh 52 | tim23-1 confirm 59
Cc1cccc(C(=O)O/N=C(\N)c2ccc(Cl)cc2)c1	none
COc1ccc(/C=C/C(=O)NCCCNC(=O)/C=C/c2ccc(OC)c(OC)c2)cc1OC	none
O=C(CSCc1ccc(F)cc1)Nc1nc2c(s1)CCCC2	tim23-1 inh 56 | tim23-1 confirm 41
N#CC(C#N)=C1CCCc2sccc21	none (no result: TIM10 inh, tim10-1 inh, NLRP3 yeast inh, tim23-1 inh)
FC(F)(F)c1cc(Nc2ccccc2)nc(-c2ccccn2)n1	tim23-1 inh 51 | tim23-1 confirm inactive
CC(C)c1ccc(OCC(=O)NCc2n[nH]c(=O)c3ccccc23)cc1	none
C=CCN(c1nc(C)cc(OC)n1)S(=O)(=O)c1ccccc1	none
Cc1cccc(C)c1OCC(=O)Nc1cccc(NC(=O)c2ccco2)c1	tim23-1 inh 56 | tim23-1 confirm 49
CC(C)(C)c1csc(NC(=O)c2ccc(Cl)s2)n1	tim23-1 inh 70.3 | tim23-1 confirm 73.7
S=c1[nH]nc(CCc2ccccc2)n1Cc1ccccc1	none
CCN(CC)C(=O)CSc1nsc(SCC(=O)N(CC)CC)c1C#N	none
O=C(NC1CC1)C1=C[C@H](c2coc3ccccc3c2=O)C[C@H](OCc2ccc(CO)cc2)O1	none
COc1ccc(C(=O)Nc2nc3ccccc3s2)cc1	tim23-1 inh 55 | tim23-1 confirm inactive
Oc1ccc(-c2nccc(-c3cccs3)n2)cc1	tim23-1 inh 57 (no result: PfHsp90 yeast 2) | tim23-1 confirm 58
O=C(OCc1ccc(F)cc1)c1cc(=O)c2ccccc2o1	tim23-1 inh 93.9 | tim23-1 confirm inactive
Oc1ccc(C=NCC2COc3ccccc3O2)cc1 (stereo not drawn)	none (no result: PfHsp90 yeast 2)
COc1ccc(Cn2cccc(NC(=O)Nc3cccc(OC)c3)c2=O)cc1	none
COC(=O)[C@H](Cc1ccccc1)N1C/C=C\COc2c(Cl)cc(Cl)cc2S1(=O)=O	tim23-1 inh 52 (no result: NLRP3 yeast inh) | tim23-1 confirm inactive
CC12CN3CCN(CC(C3)/C1=N\NC(=O)Nc1cccc(Cl)c1)C2	none
CCOc1ccc(C2NC(=O)c3ccccc3O2)cc1 (stereo not drawn)	none
CC12CN3CC(C)(CN(C1)C3c1ccc(Br)cc1O)C2 (stereo not drawn)	tim23-1 inh 51 | tim23-1 confirm 45
Cc1cc(C)c(S(=O)(=O)Nc2ccc(O)c(Sc3ncn[nH]3)c2)cc1C	none
